The record followed here is PubChem BioAssay (NCATS).

Inconclusive results are not listed. Values without a mark were called inactive. Calls of active or inactive are those of the source. Calls come from the whole dose curve; as a rule, active = well fitted cell-killing curve with a large enough effect; inconclusive = small, poorly fitted or top-dose-only effect, or effect the other way; inactive = no such curve, though single readings can be large or run the other way.
Potency is the fitted concentration of half-maximal effect.

A short description of the experiment: Quantitative High-Throughput drug screen in 47 multiple myeloma cell lines against the NCATS MIPE library collection: Karpas25_ECACC cell viability assay (AID 1918968; note: nearly all actives have a fitted effect of over 35% in size). To be noted: Karpas25 myeloma viability, CellTiter-Glo ATP, 48 h; series mostly up to 45.8 µM; viability (% of control): at the top concentration. The text has this: PI: Beverly A. Mock Ph.D.
Laboratory of Cancer Biology and Genetics,
Center for Cancer Research, National Cancer Institute,
National Institute of Health, Bethesda, Maryland
Drug resistance and disease progression are common in multiple myeloma (MM) patients, underscoring the need for new therapeutic combinations. […] We hypothesized that effective combinations would reduce MYC expression and enhance p16 activity. […] These preclinical data identify potentially useful drug combinations for evaluation in drug-resistant MM and reveal potential mechanisms of combined drug sensitivity.
Described herein is the primary MIPE qHTS used to cherrypick compounds. Validated compounds were then further tested for potential synergistic activiy.
[1] Peat TJ, Gaikwad SM, Dubois W, Gyabaah-Kessie N, Zhang S, Gorjifard S, Phyo Z, Andres M, Hughitt VK, Simpson RM, Miller MA, Girvin AT, Taylor A, Williams D, D'Antonio N, Zhang Y, Rajagopalan A, Flietner E, Wilson K, Zhang X, Shinn P, Klumpp-Thomas C, McKnight C, Itkin Z, Chen L, Kazandijian D, Zhang J, Michalowski AM, Simmons JK, Keats J, Thomas CJ, Mock BA. Drug combinations identified by high-throughput screening promote cell cycle transition and upregulate Smad pathways in myeloma. Cancer Lett. 2023 Aug 1;568:216284. doi: 10.1016/j.canlet.2023.216284. Epub 2023 Jun 24. PMID: 37356470; PMCID: PMC10408729.
SEQUENCE No. (e.g., 1, 2, 3, etc.); […] (e.g., Cells, Incubation, Reagent, etc.); VALUE and DESCRIPTION.
1; Cells; 5 uL; white, solid bottom 1536-well Greiner assay plate.
2; Compounds; 23 nL; Kalypsis pin tool (Wako USA) equipped with a 1536-well pin head to transfer to the assay plates.
3; Incubation; 48 hours; 37C incubation.
4; Reagent;5uL; CellTiter Glo (Promega).
5; Detector; 425V; Luminescence; Viewlux PerkinElmer.
NOTES (numbers refer to Sequence numbers above)
1. The cell-based screening methods employed in this study were like those previously published. Briefly, the corresponding myeloma cell lines were screened in 1,536-well plates with 500 cells, 5-uL per well for inhibition of cell viability (assessed by measuring ATP levels with CellTiterGlo).
2. NCATS MIPE 4.0 library of approved and investigational drugs were added using the Kalypsis pin tool. Wells treated with DMSO only for 100% viability and media only wells for 0% viability were used as controls.
3. The assay plates were covered and incubated for 48 hours in a 37C, 5% CO2 incubator with controlled humidity.
4. After 48 hours, CellTilter-GloTM luminescent substrate mix (Promega) reagent was added to the assay plate and plates we incubated for 5 min at room temperature.
5. Signal was measured as median relative luminescence units on a ViewLux (PerkinElmer) multiplate reader.
[1] Heske CM, Davis MI, Baumgart JT, Wilson K, Gormally MV, Chen L, Zhang X, Ceribelli M, Duveau DY, Guha R, Ferrer M, Arnaldez FI, Ji J, Tran HL, Zhang Y, Mendoza A, Helman LJ, Thomas CJ. Matrix Screen Identifies Synergistic Combination of PARP Inhibitors and Nicotinamide Phosphoribosyltransferase (NAMPT) Inhibitors in Ewing Sarcoma. Clin Cancer Res. 2017 Dec 1;23(23):7301-7311. doi: 10.1158/1078-0432.CCR-17-1121. Epub 2017 Sep 12. PMID: 28899971; PMCID: PMC6636827.
For `CC(=O)Nc1nc(C)c(-c2ccc(Cl)c(S(=O)(=O)NCCO)c2)s1`, the Potency is 1.18 µM (active). Turning to `CNC(=O)c1ccccc1Nc1nc(Nc2ccc(N3CCOCC3)cc2OC)ncc1Cl`, the Potency was 0.209 µM (active). The same measure, in the same setting: next, `CC(C)(C)OC(=O)Nc1ccc(-c2cc(C(=O)NCCCCCCC(=O)NO)no2)cc1`: 0.935 µM (active). Still for that read-out and setting: to `O=C(NC1CCNCC1)c1[nH]ncc1NC(=O)c1c(Cl)cccc1Cl` belongs 0.372 µM (active).

On to `NC(=O)c1c(OCc2c(F)cc(Br)cc2F)nsc1NC(=O)NCCCCN1CCCC1`, for which the Potency is 8.33 µM (active). Regarding `C#Cc1cccc(Nc2ncnc3cc(OC)c(OCCCCCCC(=O)NO)cc23)c1`, the Potency is 0.0526 µM (active). On the same count and under the same terms, next, `CN(c1ncccc1CNc1nc(Nc2ccc3c(c2)CC(=O)N3)ncc1C(F)(F)F)S(C)(=O)=O`: 3.32 µM (active); `CC(C)(C)c1cnc(CSc2cnc(NC(=O)C3CCNCC3)s2)o1`: 0.209 µM (active).

Take `O=C(Nc1cn[nH]c1-c1nc2ccc(CN3CCOCC3)cc2[nH]1)NC1CC1`: the Potency is 1.87 µM (active).

Turning to `COc1cccc2nc(-c3cccs3)nc(NN3C(=O)C=C(C)C3=O)c12`, the Potency was 0.0264 µM (active). Same read-out and setting: to `Cc1c(NC(=O)OC[C@@H]2COCCN2)cn2ncnc(Nc3ccc4c(cnn4Cc4cccc(F)c4)c3)c12` belongs 7.43 µM (active). For `CN1CCN(c2ccc3nc(-c4c(N)c5c(F)cccc5[nH]c4=O)[nH]c3c2)CC1`, the Potency is 2.64 µM (active).

As to `CC[C@@H]1C(=O)N(C)c2cnc(Nc3ccc(C(=O)NC4CCN(C)CC4)cc3OC)nc2N1C1CCCC1`, the Potency is 4.69 µM (active). With `O=C(c1ccc(Nc2nccc(-c3cc4ccccc4s3)n2)cc1)N1CCC(N2CCCC2)CC1`, the Potency was 4.18 µM (active). As for `CCCNC(=O)Nc1ccc(Oc2ncnc3cc(OC)c(OC)cc23)cc1Cl`, the “viability (% of control)” value is 105%. Regarding `COc1ccc(CC2c3cc(OC)c(OC)cc3CC[N+]2(C)CCC(=O)OCCCCCOC(=O)CC[N+]2(C)CCc3cc(OC)c(OC)cc3C2Cc2ccc(OC)c(OC)c2)cc1OC` (stereo not given), the viability (% of control) is 100% [at 5.15 µM]. As for `CNC(=O)c1cc(Oc2ccc(NC(=O)Nc3cc(C(C)(C)C)nn3-c3ccc4ncccc4c3)c(F)c2)ccn1`, the Potency was 6.62 µM (active). Same read-out and setting: next, `CC(C)[C@H](C(=O)Nc1ccc(C(=O)NO)cc1)c1ccccc1`: 0.418 µM (active); `CNC(=O)CN1CCC(Oc2cc3c(Nc4cccc(Cl)c4F)ncnc3cc2OC)CC1`: 0.0187 µM (active); `COc1cc2ncn(-c3cc(OCc4ccccc4C(F)(F)F)c(C(N)=O)s3)c2cc1OC`: 13.2 µM (active). Still for that read-out and setting: next, `CC(C)CC(=O)Nc1n[nH]c2c1CN(C(=O)C1CCN(C)CC1)C2(C)C`: 1.87 µM (active). For the compound `CN1c2cc(O)c(N=NC(N)=O)cc2CC1S(=O)(=O)O` (stereo not given), the “viability (% of control)” value was 107%.

In the case of `COCCOc1ccc2c(c1)ncn2-c1ccc2cccc(N3CCC(N)CC3)c2n1`, the Potency was 0.0662 µM (active). On the same count and under the same terms, next, `CCC(=C(c1ccccc1)c1ccc(OCCN(C)C)cc1)c1ccccc1`: 18.7 µM (active); `Cc1cnc(Nc2ccc(F)cc2Cl)nc1-c1c[nH]c(C(=O)N[C@H](CO)c2cccc(Cl)c2)c1`: 14.8 µM (active). On the same count and under the same terms, next, `Cc1ccc(C(=O)Nc2cccc(C(F)(F)F)c2)cc1-c1ccc2nc(NCCN3CCOCC3)ncc2c1`: 5.26 µM (active); `Fc1cc(-c2cccc3ncc(-c4cnn(C5CCNCC5)c4)nc23)cc(F)c1CN1CCOCC1`: 7.43 µM (active).

Regarding `Cn1c2cc(S(C)=O)sc2c2cnn(Cc3cccc(N)c3)c(=O)c21` (stereo not given), the “viability (% of control)” value is 117%.

Take `CC(C)(C)c1cc(C(C)(C)C)c(NC(=O)c2c[nH]c3ccccc3c2=O)cc1O`: the “viability (% of control)” value was 101%. Regarding `C=C1C(=CC=C2CCC[C@]3(C)[C@@H]([C@H](C)C=C[C@H](C)C(C)C)CC[C@@H]23)C[C@@H](O)C[C@@H]1O`, the Potency is 0.935 µM (active). For the compound `O=C(NCCS(=O)(=O)c1ccc(C(F)(F)F)cn1)c1ccc(Cl)cc1`, the “viability (% of control)” value was 122%. For `O=c1c2ccccc2nc2n1CCc1c-2[nH]c2ccccc12`, the “viability (% of control)” value is 86.3%.

Turning to `Cc1c(C)n(Cc2ccc(-c3ccccc3C(=O)O)cc2)c2ccc(C(=O)N[C@@H](C)c3ccc([N+](=O)[O-])cc3)cc12`, the Potency is 5.26 µM (active). The same measure, in the same setting: next, `O=c1[nH]nc(Sc2ncc([N+](=O)[O-])s2)n1-c1ccc2c(c1)OCCO2`: 1.32 µM (active). On the same count and under the same terms, to `Nc1ccc(C(=O)c2cc3c(ccc4ccccc43)[nH]2)cc1` belongs 3.72 µM (active). Consider `CC(=O)SC[C@@H](C)C(=O)N1CCC[C@H]1C(=O)N[C@@H](Cc1ccccc1)C(=O)O`, for which the “viability (% of control)” value was 102%. As to `O=C(C=Cc1cccnc1)NCCCCC1CCN(C(=O)c2ccccc2)CC1`, the Potency was 0.0059 µM (active). On the same count and under the same terms, next, `COc1cc(C(=O)N2CCC(N3CCN(C)CC3)CC2)ccc1Nc1ncc2c(n1)N(C)c1ccccc1C(=O)N2C`: 11.8 µM (active); `CN1CCN(c2cc(C(=O)Nc3ccc4c(c3)-c3c(c(C(N)=O)nn3-c3ccc(F)cc3)CC4)c(Cl)cn2)CC1`: 2.35 µM (active). Still for that read-out and setting: to `CNc1nccc(-c2cccnc2Oc2cc(C(=O)Nc3cccc(C(F)(F)F)c3)ccc2C)n1` belongs 8.33 µM (active).
